Bioassay records (PubChem BioAssay)
TR SRC2 fluor cs: counter-screen for TRb-SRC2 inhibitors: fluorescence interference. TRb/SRC2 Texas Red total fluorescence interference. Potency, µM (top dose mostly 106 µM), for inactives: at the highest dose fluorescence change, negative = quenching. hit rate 0.29% among 280,000; active = well fitted curve in either direction with a large enough effect; inconclusive = small, poorly fitted or top-dose-only effect; note: potency is the fitted concentration of half-maximal effect
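Human TRβ ligand-binding domain (0.6 uM) and Texas Red SRC2 peptide (20 nM) in Tris buffer with 1 uM T3 and 5% DMSO were incubated with pinned compound for 5 hr at ambient temperature. Total fluorescence was computed as S + 2P (555/632 nm).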
Tau ThT inhib: blocks human tau fibril formation measured by thioflavin T; Potency, µM (top dose mostly 57.4 µM), for the others: at the highest dose activity, negative = inhibition, most hits filed as inhibitors; recombinant tau K18 P301L, heparin-induced fibrillization, ThT fluorescence; hit rate 2.1% among 270,000; P10636; note: potency is the fitted concentration of half-maximal effect; nearly all actives have a fitted effect of over 55% in size
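In this qHTS, human K18 P301L tau is incubated with compound and heparin for 6 hr at 37 C, and Thioflavin T fluorescence then reports fibril load.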
TRb-SRC2 inh: disrupts binding of human TR beta to SRC2. P10828. TRbeta-SRC2 peptide binding, fluorescence polarization; receptor liganded with 1 µM T3. Potency, µM (titrated, usually from 106 µM), for the others: at the top dose activity change, negative = inhibition, most hits filed as inhibitors. hit rate 0.065% among 280,000;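 note: potency is the fitted concentration of half-maximal effect; plate controls were bound peptide for no effect and peptide without receptor for full effect; nearly all actives have a fitted effect of over 50% in size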
Target sequence (P10828 whole entry, looked up): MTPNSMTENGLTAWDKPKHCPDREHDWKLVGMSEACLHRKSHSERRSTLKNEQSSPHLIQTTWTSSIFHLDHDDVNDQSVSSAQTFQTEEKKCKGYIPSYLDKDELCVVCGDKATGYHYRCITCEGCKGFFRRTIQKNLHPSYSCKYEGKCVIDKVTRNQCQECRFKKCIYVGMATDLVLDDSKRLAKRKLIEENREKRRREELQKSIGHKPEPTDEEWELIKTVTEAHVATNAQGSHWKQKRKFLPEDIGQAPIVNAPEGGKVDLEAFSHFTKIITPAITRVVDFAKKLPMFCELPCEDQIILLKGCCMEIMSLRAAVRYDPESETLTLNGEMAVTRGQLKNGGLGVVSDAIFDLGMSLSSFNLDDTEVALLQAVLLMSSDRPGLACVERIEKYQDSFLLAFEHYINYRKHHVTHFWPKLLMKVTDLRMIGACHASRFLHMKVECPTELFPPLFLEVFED
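Quantitative HTS by FP: 0.6 uM TRb LBD, 20 nM labeled SRC2 20-mer, 1 uM T3, 5% DMSO; 5 hr ambient incubation; % activity per concentration and potencies from concentration series.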
Tau fibril FP: blocks human tau fibril formation measured by polarization. P10636. K18 P301L tau heparin fibrillization, Alexa594 FP, 6 h. Potency, µM (top dose mostly 57.7 µM), without a hit: top-dose activity, negative = inhibition, usual class: inhibitors. hit rate 0.39% among 280,000; note: potency is the fitted concentration of half-maximal effect; nearly all actives have a fitted effect of over 55% in size
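Read-out: fluorescence polarization of Alexa 594-labeled tau (0.24 uM), 555 nm excitation, 632 nm emission. Mixtures held 15 uM unlabeled K18 P301L, compound and 20 uM heparin, pH 7 acetate buffer, incubated 6 hr at 37 C.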
PNC inhibitor: perinucleolar compartment assembly inhibition | PC3M PTB-GFP, PNC prevalence imaging, 16 h; stronger effect = lower value | activity change (PNC), negative = inhibition, % at 10 µM | hit rate 3.1% among 140,000 | AID 2417;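 active = readout at or below -70, meaning at least 70% loss of cells showing the perinucleolar compartment, a nuclear body marking cancer cells; inconclusive = readout between -30 and a set limit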;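 note: plate controls were DMSO wells for no effect and camptothecin positive control wells for full effect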
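Read-out is percentage of cells bearing a perinucleolar compartment, from automated 20x imaging of fixed, Hoechst-stained PC3M PTB-GFP cells. Cells were seeded 4 h, then exposed 16 h to compound (23 nl of library stock) in duplicate plates.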
Tau fluor counter: counter-screen for tau fibril formation inhibitors. tau K18 P301L (four-repeat tau fragment) Alexa594 fluorescence, heparin fibrillization. Potency, µM (titrated, usually from 57.7 µM), for inactives: at the highest dose activity change, negative = decrease. hit rate 0.93% among 280,000; note: potency is the fitted concentration of half-maximal effect; nearly all actives have a fitted effect of over 55% in size
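Human K18 P301L tau (15 uM unlabeled plus 0.24 uM Alexa 594-labeled, final) in 100 mM sodium acetate pH 7 was mixed with compound and 20 uM heparin and incubated 6 hr at 37 C.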
* marks the source's active call; other numbers are inactive results; u = inconclusive; x = not tested or not shown; ! = a repeat was not active; [ ] = remark or other dose. Rows were chosen to be rich in hits. Some 4.6% of all compounds tested hit in one or more screens of this group. Unless noted, calls come from the whole dose curve; as a rule, active = well fitted curve in the direction sought with a large enough effect; inconclusive = small, poorly fitted or top-dose-only effect, or another doubt; inactive = no such curve, though single readings can be large; an effect the other way counts as inactive or inconclusive. Unless noted, % is set by controls: 0 for no effect and ±100 for the full control effect.

SMILES	TR SRC2 fluor cs	Tau ThT inhib	TRb-SRC2 inh	Tau fibril FP	PNC inhibitor	Tau fluor counter
CCOc1ccc(S(=O)(=O)N2CCN(C(=S)NC3CC3)CC2)cc1	2%	6%	2%	-6%	x	-6%
O=C(N/N=C/c1ccc([N+](=O)[O-])o1)c1sc2ccccc2c1Cl	0%	3.5µM*	5%	-4%	x	u
Cc1nnc(N/N=C/c2ccc(-c3ccccc3F)o2)n1N	1%	13µM*	1%	-6%	x	u
O=C(Nc1cccc(C(F)(F)F)c1)Nc1cccs1	-15%	u	5%	u	x	11µM*[quencher]
Cn1cc(/C=N\NC(=O)C2COc3ccccc3O2)c2ccccc21 (stereo not drawn)	-3%	u	1%	3%	u	u
CCOc1ccc(NC(=S)NN(C)C(=S)Nc2ccc(OCC)cc2)cc1	-4%	u	-7%	14%	3	18µM*[quencher]
Cc1cc(N=Cc2c(O)ccc3cc(Br)ccc23)no1	-20%	14%	u	0%	31	11%
O=c1c(-c2cc(-c3ccccc3)nc3c2COc2ccccc2-3)coc2ccc(Cl)cc12	20µM*[quencher]	-2%	-8%	-8%	x	-13%
COc1ccc2nc(N=Nc3ccc(O)c4ccccc34)sc2c1	-8%	2.5µM*	1%	-15%	45	u
CCN(CC)c1ccc(/C=C2\C(=O)N(c3nnc(C)c(=O)[nH]3)N=C2C)cc1	-5%	7.9µM*	2%	u	x	6%
COc1ccc(-c2noc(CSc3nnc(Cc4ccccc4)n3-c3cccc(C)c3)n2)cc1OC	0%	u	-3%	12%	u	-6%
Cc1ccc(O)c(CNc2cccc3cccnc23)c1	-1%	u	1%	3%	x	14µM*[quencher]
N#Cc1c(C#N)c(-c2ccccc2)n(-c2ccc(C(=O)O)cc2)c1N	-3%	-4%	-10%	-3%	55	-4%
CCc1nnc(NS(=O)(=O)c2ccc(NC(=O)OC)cc2)s1	1%	-8%	3%	-5%	21	-9%
CCOC(=O)N1CCc2c(sc(NCc3ccc(OC)c(Br)c3)c2C(=O)Nc2cc(OC)ccc2OC)C1	-4%	14µM*	-3%	-2%	x	u
O=C(NN=C1C2CC3CC(C2)CC1C3)c1ccncc1	-2%	-4%	5%	-3%	-26	5%
Cn1c(O)c(/C=C2\C=Nc3ccccc32)sc1=Nc1ccc(C(=O)O)cc1	-5%	x	4%	9%	x	-26%
CCC1C2CN(C(C)=O)CC=C2C(C#N)=C(N)C1(C#N)C#N (stereo not drawn)	3%	u	9%	u	-21	-13%
CCC(NC(=O)c1ccccc1NC(=O)c1ccc(C)cc1)C(=O)O (stereo not drawn)	-2%	-5%	-11%	4%	33	-4%
Cc1ccc(S(=O)(=O)/N=C2\SC(CC(=O)Nc3ccc(F)cc3)C(=O)N2c2ccccc2)cc1 (stereo not drawn)	0%[53 µM]	5%	-5%[53 µM]	-3%	20	5%
Cc1ccc2c(c1)C(=O)C1(O)CCN(c3ccccc3)C1=N2 (stereo not drawn)	-2%	7.9µM*!	1%	-12%	x	-13%
COc1cc(/C=C2\SC(=S)N(C(Cc3ccccc3)C(=O)O)C2=O)ccc1O (stereo not drawn)	22%	11µM*	29%	2%	x	-17%
CC(=Nc1ccccc1O)c1sc2ccccc2c1O	-2%	5µM*	-8%	18%	x	28µM*[quencher]
COn1c2c(c3c4no[n+]([O-])c4ccc31)CCCC2	0%	u	10%	2%	u	-17%
O=C(CN1C(=O)S/C(=C\C=C\c2ccccc2)C1=O)Nc1cccc(O)c1	-10%	u	9%	u	-18	16µM*[quencher]
CC(=O)c1ccc(NC(=O)c2cc3sccc3n2Cc2ccc(Cl)cc2)cc1	0%	-15%	4%	10µM*	x	u
CCOC(=O)c1cc(NC(=O)COC)ccc1O	-4%	9%	6%	-2%	x	-2%
CC(Sc1nc(-c2ccc(F)cc2)cs1)C(=O)Nc1ccc(Cl)cn1 (stereo not drawn)	-1%	1%	-3%	0%	-100*	-14%
